Source: PubChem BioAssay AID652104 (National Center for Advancing Translational Sciences (NCATS), 2013)
The whole screen tested about 410,000 compounds, of which about 7,200 (1.8%) were called active. Roughly 7% stayed inconclusive and do not appear here. The list comes from a sample in which actives are over-represented; it also holds similar structures and randomly drawn compounds. A number with no mark means an inactive call. Calls follow the shape of the dose curve; as a rule, active = well fitted activation curve with a large enough effect; inconclusive = small, poorly fitted or top-dose-only effect, or another doubt; inactive = no such curve, though single readings can be large or run the other way.

Assay: qHTS of TDP-43 Inhibitors; also: nearly all actives have a fitted effect of over 50% in size; as to growth rescue (activation): % of control where 0% means no effect
Details: TDP-43 expressing yeast growth rescue, BacTiter-Glo, 24 h; series mostly up to 46.1 µM; growth rescue (activation): at the top concentration
How it was run: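 In this qHTS, compounds that restore growth of yeast expressing TDP-43 appear as activators. Cells (OD600=0.02, galactose medium, raffinose-pregrown) are incubated with compound 24 hr at 30 deg C and growth is quantified by BacTiter-Glo.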
Potency is read from the fitted curve at half-maximal effect.

Row | SMILES | growth rescue (activation) | Potency
1 | COc1ccccc1N1CCN(C(CNC(=O)C(=O)NCc2ccc(C)cc2)c2cccnc2)CC1 (stereo unspecified) | 7.84% | 
2 | CCc1cc2c(cc3c(=O)n(CC(=O)NCc4cccc(Cl)c4)nc(CC)n32)s1 | 20.3% | 
3 | COc1ccc(N)cc1NC(=O)CN1CCOCC1 | 13.4% | 
4 | Cc1ccc(Cl)cc1N1CCN(C(=O)c2cn(C)c3ccc(S(=O)(=O)N(C)C4CCCCC4)cc3c2=O)CC1 | -6.86% | 
5 | CCc1ccc(Nc2nn3c(=O)c4cc5c(cc4nc3s2)OCO5)cc1 | 6.61% | 
6 | CCCCNC(=O)CSc1nc2cc3c(cc2c(=O)n1CCCCCC(=O)NCc1ccc2c(c1)OCO2)OCO3 | 18.1% | 
7 | O=C1CC(c2cccc(Br)c2)C2=C(CCCC2=O)N1 (stereo unspecified) | 5.37% | 
8 | COc1cc(NS(=O)(=O)c2ccc3ccccc3c2)c2ncccc2c1 |  | 12.6 µM (active)
9 | Cc1cccc(N2CCN(C(=O)CCSCc3ccccc3F)CC2)c1C |  | 20 µM (active)
10 | Cc1ccc(-n2c(=O)c3cccnc3n2CC(=O)NCc2ccc(F)cc2)cc1C |  | 12.6 µM (active)
11 | CC(=O)Nc1ccc(NC(=O)COc2ccccc2C(=O)Nc2cccc(Cl)c2Cl)cc1 | 7.69% | 
12 | Cc1ccc(C(=O)Nc2nnc(C3=COCCO3)o2)cc1C | -17.5% | 
13 | COc1cccc2c1CCC(NC(C)=O)C2=O (stereo unspecified) | 13% | 
14 | O=C(COc1ccc(Cl)cc1)Nc1ccc(-c2nc3cc(Cl)ccc3o2)c(O)c1 | 24.4% | 
15 | CCn1c2ccccc2c2cc(CN3CCN(Cc4cccc(Cl)c4)CC3)ccc21 | 6.14% | 
16 | COc1ccc(-c2nn(CC(=O)NC3CCCC3)c3c2cnc2ccc(F)cc23)cc1 | 22.7% | 
17 | Cc1ccc(Cn2c(C)c(C(=O)NCc3ccccc3C(F)(F)F)sc2=O)cc1 |  | 15.8 µM (active)
18 | COc1ccc(NC(=O)NC(C)c2c(-n3cccc3)sc(C)c2C)cc1OC (stereo unspecified) | 12.6% | 
19 | CCc1noc(C)c1C(=O)OCC(=O)c1ccc(NC(=O)CC(C)C)cc1 | -3.44% | 
20 | CC(C)c1ccc(NC(=O)c2ccc3c(O)c(S(=O)(=O)c4ccccc4)c(=O)[nH]c3c2)cc1 | 19.2% | 
21 | COc1ccc(-c2cn3nc(N4CCC(C(=O)Nc5cccc(C)c5C)CC4)sc3n2)cc1 | 6.6% | 
22 | COc1ccc(C2=CC(c3ccccc3Cl)n3nc(-c4ccc(Cl)cc4)nc3N2)cc1 (stereo unspecified) | 9.18% | 
23 | Nc1c(C(=O)O)cnn1-c1ccccc1 | -41.8% | 
24 | NC(=O)Nc1ccc(C(=O)OCC(=O)NC2CCCc3ccccc32)cc1 (stereo unspecified) | 16.9% | 
25 | CC(=O)Nc1cc(-c2ccccc2F)cn2c(-c3cccc(C(F)(F)F)c3)cnc12 |  | 31.6 µM (active)
26 | Cn1nccc1C(=O)NC1CCCc2c1cnn2-c1ccc(F)cc1F (stereo unspecified) | 10.7% | 
